Experimental data published in PubChem BioAssay AID720626 (Broad Institute, 2013).
Inconclusive results are not listed. The source made the active and inactive calls.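 How the source made its calls: active means all three exposure times show falling viability signal with fitted midpoint dose at most twice top tested dose; inconclusive means calls differ across the three exposure times; inactive means all three exposure times inactive.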

Test: viability loss in SR immunoblastic lymphoma – cell-based, Alamar Blue fluorescence, several timepoints, dry powder, mechanism study for HRAS target identification, late-stage follow-up (AID 720626)

SMILES | outcome
CCC(=O)N(c1ccc(OC)c(Cl)c1)C(C(=O)NCCc1ccccc1)c1cccs1 (configuration not stated) | inactive
Cc1onc(C(=O)N2CCN(C(c3ccncc3)c3ccncc3)CC2)c1[N+](=O)[O-] | inactive
